From PubChem
Gli-Sufu block = Gli-Sufu pathway antagonists, primary screen, luciferase luminescence, Sufu-KO-LIGHT cells, uHTS. inhibition, % at 5 µM. AID 588413, 2011. 0.74% of 340,000 active. Sufu-KO-LIGHT fibroblasts, Gli luciferase reporter luminescence;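 active = inhibition above about 55%, limit read from the data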;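 also: 0% = DMSO-treated cells and 100% = wells with medium but no cells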
Mdm2 MdmX PPI = inhibitors of human Mdm2-MdmX association, primary screen, cell-based, luminescence, split luciferase, SaOS-2, uHTS; Protein Mdm4 (Homo sapiens) + E3 ubiquitin-protein ligase Mdm2 (Homo sapiens), …; inhibition, % at 8 µM; SaOS-2 split-luciferase Mdm2/MdmX complementation; 3% of 330,000 active;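 active = inhibition of at least 50% at 8 µM in the primary screen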
Jurkat NFkB inh = inhibitors of induced NF-kB luciferase reporter, primary screen, TCR NF-kB activation inhibitor project, cell-based, luminescence, uHTS; Jurkat, PMA/ionomycin-induced NF-kB luciferase reporter; inhibition, % at 4 µM; 0.53% of 330,000 active; AID 435003, 2010; in the data active = inhibition above about 50%
Shn3 inh set2 = reduction of Shn3 3'UTR firefly luciferase signal, primary screen, Schnurri-3 inhibitor project, cell-based, Clone20 osteoblasts, set 2. AID 588674, 2011. Clone20 osteoblast Shn3 3'UTR firefly luciferase, 24 h. 0.52% of 360,000 active. inhibition, % at 12.5 µM;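 active = mean inhibition of at least 75% with every replicate also reaching 75%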;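 also: 0% = median of neutral control wells and 100% = pilot-screen positive control compound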
697 NFkB inh = inhibitors of PMA/ionomycin-induced NF-kB reporter, 697 cells, primary screen, B-cell NF-kB inhibitor project, cell-based, luminescence, uHTS; 697 B-cell NF-kB luciferase reporter, 16 h; inhibition, % at 4 µM; 0.33% of 330,000 active; AID 435022, 2010; in the data active = inhibition above about 35%
Mdm2 MdmX conf = Mdm2-MdmX complex disruptors, retested hits, confirmation, luminescence, single concentration | shares compounds with Mdm2 MdmX PPI | Mdm2-MdmX binding, luminescent assay | inhibition, % at 8 µM | 55% of 10,000 active | AID 489028, 2010; in the data active = inhibition above about 40%
Full FLuc ctr = full-length luciferase signal inhibition, confirmation, counter-screen for Mdm2/MdmX interaction inhibitor project, cell-based, single concentration, SaOS-2; shares compounds with Mdm2 MdmX PPI; SaOS-2 full-length luciferase counterscreen, luminescence; inhibition, % at 8 µM; 77% of 6,200 active;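 active = mean inhibition at 8 µM reaching about 37%, which flags the compound as non-specific, limit read from the data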;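 also: p53-null SaOS-2 cells with luciferase driven by a doxycycline-inducible promoter; compound on cells about two nights before reading with doxycycline added after day one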
Starred values were filed as active, the others as inactive; x = no result given. Only some compounds are listed: those with a hit (about 3.8% of all), similar ones and a draw of the others.

SMILES	Gli-Sufu block	Mdm2 MdmX PPI	Jurkat NFkB inh	Shn3 inh set2	697 NFkB inh	Mdm2 MdmX conf	others
COc1ccc(C(=O)On2c(-c3ccc(Br)cc3)nc3ccccc3c2=O)cc1	2	54*	2	28	18	31
Cc1oc(-c2ccccc2F)nc1CS(=O)(=O)CC(=O)NCCCN1CCN(C)CC1	-2	-19	6	3	-36	x
Cn1c(Oc2ccc3c(c2)OCO3)nc2c1c(=O)n(Cc1ccccc1)c(=O)n2C	15	62*	13	3	20	22
CC(C)(C)c1ccc(C(=O)N/N=C/c2ccccn2)cc1	-13	37	-13	-9	-6	x
Cc1ccc(NC(=O)CSc2nnc(-c3ccncc3)o2)cc1	0	-13	6	-21	11	x
COc1ccc(NC(=O)c2cc3c(-c4ccc(OC)c(OC)c4)nn(C)c3s2)cc1OC	6	97*	-6	4	17	67*	Full FLuc ctr=50*
COc1ccccc1N1CCN(CC(=O)Nc2ccc(CN3CCCCC3)cc2)CC1	7	-13	-2	1	-8	x
c1ccc(Cn2ccnc2C2OCCO2)cc1	x	x	x	-23	x	x
CC1CC(C)CN(C(=O)C(C)N2CCN(S(=O)(=O)c3ccc(Br)s3)CC2)C1 (centres undefined)	11	39	3	27	3	x
COc1cccc(CC(=O)n2nc(N)c3cc4ccc(OC)cc4nc32)c1	-2	64*	2	3	-93	-8
Cc1ccc2[nH]c(=O)c3cc(C(=O)N(C)c4ccc(C)c(C)c4)sc3c2c1	0	65*	30	-8	19	40*	Full FLuc ctr=67*
O=C(CCCN1C(=O)/C(=C/c2cccs2)SC1=S)Nc1ccccn1	5	56*	10	8	3	60*	Full FLuc ctr=98*
c1ccc(Nc2nc(N3CCNCC3)nc(N3CCOCC3)n2)cc1	-1	32	-22	17	15	x
Cc1onc(-c2ccccc2Cl)c1C(=O)O/N=C(\N)c1ccc([N+](=O)[O-])o1	-5	60*	9	-6	26	40	Full FLuc ctr=70*
O=C(/C=C/c1cccc(F)c1)OCC(=O)N1CCCc2ccccc21	-7	33	4	-18	14	x
CCOC(=O)C1=Nc2ccccc2C1=[N+]=[N-]	19	51*	-26	68	-20	9
COc1cccc(CNCCc2c[nH]c3ccccc23)c1OCc1ccc(F)cc1	-2	68*	-3	38	22	38
COC(=O)c1sc(S(=O)(=O)NCCC(=O)O)c(C(=O)OC)c1C	24	-5	-11	-16	0	x
Cc1cc(-c2onc(C)c2C(=O)O)no1	-1	28	-3	10	14	x
CCOc1ccc(OCC(=O)N(CCC2=CCCCC2)c2c(N)n(Cc3ccccc3)c(=O)[nH]c2=O)cc1	x	68*	-2	82	21	56*	Full FLuc ctr=92*
Cc1ccsc1CNC(=O)C1(C)CCN1C(=O)C(C)C (centres undefined)	x	x	x	0	x	x
COc1ccccc1N1CCN(c2ccc3cc(S(=O)(=O)N4CCCCC4)ccc3n2)CC1	30	51*	13	58	-34	6
Cc1cc(Nc2cccc(C(=O)O)c2)n2ncnc2n1	20	4	14	2	-11	x
N=c1n(CC(=O)c2ccc(Br)cc2)c2ccccc2n1Cc1ccccc1	28	97*	2	36	-13	75*	Full FLuc ctr=55*
